Source: PubChem BioAssay (National Center for Advancing Translational Sciences (NCATS))
This is a sample that favours compounds with a hit; in the whole collection about 0.78% have one here.
PINK1 modulator – PINK1 expression modulation. PINK1 immunofluorescence, high-content cytometry, 24 h. Potency, µM (top dose mostly 76.6 µM), inactives show at the highest dose activation (PINK1 increase), most hits filed as activators. hit rate 0.2% among 410,000. AID 624263; active = well fitted activation curve with a large enough effect; inconclusive = small, poorly fitted or top-dose-only effect; cell line not stated here; also: potency is read from the fitted curve at half-maximal effect; % of control where 0% means no effect; nearly all actives have a fitted effect of over 65% in size
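PINK1 protein, normally rapidly degraded, was detected by immunofluorescence after 24 hour compound treatment of a stable cell line. Titration data (5 concentrations) came from laser-scanning cytometry, with CCCP-treated wells as controls.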
GLS inhibitor – inhibitors of human glutaminase (GLS); Potency, µM (titrated, usually from 45.5 µM), for inactives: at the highest dose activity change, negative = inhibition, most hits filed as inhibitors; GLS enzymatic activity, qHTS titration; hit rate 0.21% among 410,000; also: potency is read from the fitted curve at half-maximal effect; % is scaled to controls: 0 for no effect and ±100 for the full control effect
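hKGA in 45 mM KH2PO4 pH 8.2, 0.02% Tween-20 with pin-transferred compounds; 1 mM L-glutamine (stock) plus glutamate oxidase/HRP/Amplex Red coupling added. Fluorescence read initially and after 30 min at RT.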
Tb PGK inh – inhibitors of T. brucei phosphoglycerate kinase | Potency, µM (doses to about 57.5 µM), inactives show at the highest dose activity change, negative = inhibition, hits mostly inhibitors | P07378 | hit rate 0.043% among 380,000 | PGK/GAPDH coupled, Kinase-Glo luminescence, 60 min; also: potency is read from the fitted curve at half-maximal effect; % is scaled to controls: 0 for no effect and ±100 for the full control effect; nearly all actives have a fitted effect of over 60% in size
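Recombinant glycosomal PGK reaction used 1,3-bisphosphoglycerate generated in-well by GAPDH (100nM final) in 100mM TEA pH 7.6, 5mM MgCl2, 0.01% Tween-20. After 60 minutes at room temperature, ATP was read by Kinase-Glo Plus luminescence end-point.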
CCT chaperon mod – changes cytosolic chaperonin activity; purified chaperonin ATPase assay, HTRF ADP detection, 30 min; activity change, % (concentration not given with the values), hits read low; hit rate 0.3% among 360,000; in the data active = activity change below about -30%; also: % is scaled to controls: 0 for no effect and ±100 for the full control effect
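First, chaperonin was dispensed at 40 nM or 20 nM final depending on batch activity. Next, compounds were pinned at 76 uM and ATP added at 10 uM. After 30 min at 37 °C, ADP detection reagents ran 30 min at ambient temperature.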
PI4K2A inh – blocks human PI4K2A kinase activity; AID 1346378; activity change, negative = inhibition, % at 76.9 µM; hit rate 0.13% among 420,000; purified PI4K2A, ADP-Glo luminescence, 1 h; hits give low values; in the data active = activity change below about -50%; inconclusive = mostly about -30% to -49%;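 also: -100% = wells without enzyme as full effect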
Target sequence (Q9BTU6 whole entry, looked up): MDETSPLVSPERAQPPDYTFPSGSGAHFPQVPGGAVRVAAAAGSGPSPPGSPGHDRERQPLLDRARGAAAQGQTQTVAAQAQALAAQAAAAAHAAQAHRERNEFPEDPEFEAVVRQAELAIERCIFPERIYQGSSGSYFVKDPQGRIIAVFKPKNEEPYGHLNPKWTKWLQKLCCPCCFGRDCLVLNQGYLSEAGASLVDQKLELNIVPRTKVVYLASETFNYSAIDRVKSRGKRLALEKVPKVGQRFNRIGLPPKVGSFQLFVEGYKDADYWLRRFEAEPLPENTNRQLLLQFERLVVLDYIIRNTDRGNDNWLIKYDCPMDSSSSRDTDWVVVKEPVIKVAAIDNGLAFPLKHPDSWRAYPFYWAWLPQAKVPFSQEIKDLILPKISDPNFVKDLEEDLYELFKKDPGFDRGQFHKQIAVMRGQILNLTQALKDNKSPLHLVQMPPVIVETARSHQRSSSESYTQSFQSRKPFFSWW
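ADP-Glo luminescence measured ADP generated by PI4K2A enzyme (4 ug/mL before mixing) with 1.2 mM PI substrate (pre-mix) and 300 microM ATP (pre-mix). Tris pH7.5 buffer with MgCl2, Triton X-100; 1 h reaction at ambient temperature.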
* hit, by the source's call; i = inactive; ? = inconclusive; . = no result shown; [ ] = dose if it differs, or a comment. Unless noted, calls follow the shape of the dose curve; as a rule, active = well fitted curve in the direction sought with a large enough effect; inconclusive = small, poorly fitted or top-dose-only effect, or another doubt; inactive = no such curve, though single readings can be large; an effect the other way counts as inactive or inconclusive.

SMILES	PINK1 modulator	GLS inhibitor	Tb PGK inh	CCT chaperon mod	PI4K2A inh
CCCCCc1c(CC)ncn1CCc1ccccc1OC	31.6µM*	2.3%	.	-0.8	2.5
CC(=O)c1ccc(F)c(-c2cc(C)cc3c2OC(CNC(=O)c2cnc4ccccn4c2=O)C3)c1 (centres undefined)	1.2%	.	.	.	.
O=C(CN1C(=O)CCSc2ccccc21)NC1CCCCC1	-1.5%	1.0%	-3.4%	-35.7*	-2.9
O=C(NCCCCc1ccccc1)C1CC(c2cc(C(F)(F)F)cc(C(F)(F)F)c2)=NO1 (centres undefined)	2.4%	-2.3%	i	-2.0	4.6
O=C(Nc1ccc2c(c1)OCCO2)c1ccco1	11.2µM*	0.5%	-9.4%	-3.6	-4.4
Cc1c(O)ccc(C(=O)CN2CCN(Cc3ccccc3)CC2)c1O	-0.3%	27.9%	-3.3%	-56.5*	-5.0
O=C(Nc1ccc(C(=O)N2CCCC2)cc1)c1ccccc1F	7.0%[38.3 µM]	-5.8%	?	-4.2	-70.3*
Cc1occc1C(=O)N(Cc1nc(-c2ccccc2)no1)C(C)C	-0.4%	0.5%	i	-72.2*	-4.1
COc1ccc2c(c1)-c1nc(-n3ncc(C(=O)N(C)CC4CCCN(C)C4)c3C)ncc1CC2 (centres undefined)	1.8%	.	.	.	.
COC(=O)Cc1[nH]n(-c2nc3ccccc3s2)c(=O)c1C(C)=O	0.6%	11.0%	i	1.0	-53.0*
N=C(N)c1ccc(OCCCOc2ccc(C(=N)N)cc2Br)c(Br)c1	.	3.9%	.	.	.
O=C(Cn1sc2ccccc2c1=O)Nc1ccc(Br)cc1	-1.8%	7.08µM*	-2.6%	-2.9	-7.2
O=C(NC1=NCCS1)C12CC3CC(CC(C3)C1)C2	2.1%	1.7%	-7.6%	2.2	4.2
Cn1cc(CN2CCOc3ccc(C(O)C4CCCCC4)cc3C2)cn1 (centres undefined)	0.0%	.	.	.	.
COc1ccccc1C(=O)Nc1nc(-c2ccc(Br)cc2)ns1	1.0%	7.8%	i	.	-10.3
CS(=O)(=O)c1ccc(-c2ccc3c(c2)CC(CNC(=O)C2(N4CCOCC4)CCCCC2)O3)cc1 (centres undefined)	-0.4%	.	.	.	.
OC1(c2cccnc2)CCN(Cc2ccc3c(c2)CN(Cc2cccc(F)c2F)CCO3)CC1	-0.5%	.	.	.	.
Cc1ccc(OCC(=O)NCc2cccnc2)cc1	1.4%	-3.8%	i	0.5	0.1
Cn1cccc1CC(=O)NN=C/C=C\c1ccco1	.	.	.	.	-52.2*
Cc1c(N=Nc2c(-c3ccc([N+](=O)[O-])cc3)[nH]n(C(N)=S)c2=O)cccc1[N+](=O)[O-]	3.16µM*	7.6%	-19.2%	-0.8	-4.7
O=C1C(=Cc2ccc(Br)o2)C(=O)c2ccccc21	1.5%	143.5%	7.94µM*	-5.5	-9.8
CC/C=C(\C(=O)N[C@@H]1C(=O)N2C(C(=O)OCOC(=O)C(C)(C)C)=C(COC(N)=O)CS[C@H]12)c1csc(N)n1	.	.	.	.	-11.2
Cc1cccc(CNC(=O)c2cnn(-c3ncc4c(n3)-c3ccccc3CC4)c2C2CC2)n1	-1.3%	.	.	.	.
CO/N=C1\C[C@]2(C[C@@H]3C[C@H](C/C=C(/C)C[C@@H](C)/C=C\C=C4\CO[C@@H]5[C@@H](O)C(C)=C[C@@H](C(=O)O3)[C@]45O)O2)O[C@@H](/C(C)=C/C(C)C)[C@H]1C	.	-1.4%	.	.	.
COc1cccc(CN2CCCC(c3nc(-c4ccncc4)ncc3-c3ccccc3C)C2)c1O (centres undefined)	0.0%	.	.	.	.
SMILES	PINK1 modulator	GLS inhibitor	Tb PGK inh	CCT chaperon mod	PI4K2A inh
CCN1/C(=C/c2ccc3cc(C)cc(C)c3[n+]2CC)Sc2cc(C)ccc21	0.0%	-0.6%	-10.4%	2.5	-11.3
CC1CCCCC1NC(=O)COC(=O)c1c2c(nc3ccccc13)/C(=C\c1ccco1)CC2 (centres undefined)	3.3%	11.2µM*	-18.5%	1.1	-67.2*
CCOC(=O)c1ccc(NC(=O)CN2CCN(Cc3ccccc3)CC2)cc1	1.6%	-7.9%	5.6%	-86.3*	3.0
CCOC(=O)Cn1c(=NC(=O)C2COc3ccccc3O2)sc2cc(S(N)(=O)=O)ccc21 (centres undefined)	4.1%	-2.6%	3.3%	-0.6	-2.3
NC(=O)c1ccc(NC(=O)CSc2nnc(-c3cccnc3)n2Cc2ccco2)cc1	0.4%	?	-6.2%	-72.9*	-15.6
CCCCNC(=O)CC1N=C2c3ccccc3N=C(SCC(=O)Nc3cccc(OC)c3)N2C1=O (centres undefined)	-1.4%	7.08µM*	-0.4%	1.4	5.0
CCC(C)(C)NC(=O)CN(C(=O)c1ccc(N2CCCC2)nc1)c1ccc(F)cc1	3.8%	1.6%	i	-0.3	0.0
CCCSc1nnc(NC(=O)Nc2ccc(F)cc2)s1	14.1µM*	-7.0%	-4.6%	-2.8	-12.8
CCNc1ncc2nc(-c3cn(C)c4ccccc34)c(=O)n(-c3ccc(OC)cc3)c2n1	28.2µM*	.	.	.	.
CCNC(=S)Nc1ccc(C)c(S(=O)(=O)Nc2ccccc2OC)c1	1.4%	-2.2%	-4.6%	-1.3	-4.0
CCCCCCN1CCN(C2CN(Cc3cn(Cc4ccccc4)nn3)S(=O)(=O)C2)CC1 (centres undefined)	-0.1%	8.1%	.	-31.9*	-4.5
N#C/C(=N\Nc1ccc(S(=O)(=O)N2CCc3ccccc32)cc1)C(N)=S	?	0.0%	1.7%	-0.9	-11.4
N/C(=N\OC(=O)c1ccc(=O)n(Cc2ccccc2)c1)c1ccccn1	4.9%	-3.1%	i	1.8	2.1
CC1CCCN(CCCNC(=O)c2nn(C)c3c2CS(=O)(=O)c2ccccc2-3)C1 (centres undefined)	-1.1%	-3.0%	i	-76.3*	-2.5
Cc1ccc(-c2cnn(-c3ccccc3)c2N)cc1	-1.0%	1.1%	?	0.4	-76.1*
CC(=O)c1c(C)oc2ccc(NS(=O)(=O)c3ccc(C)cc3)cc12	4.2%	-7.9%	6.4%	-0.4	1.9
CC(OC(=O)c1cc(Br)ccc1O)C(=O)Nc1ccc(S(=O)(=O)N2CCCC2)cc1 (centres undefined)	15.8µM*	2.1%	i	-2.6	-3.7
CN(C)CC(C)(C)CNC(=O)c1cnn(-c2ncc3c(n2)-c2ccccc2CC3)c1-c1ccco1	-0.3%	.	.	.	.
CCC1(OC(=O)CN(C)C)C(=O)OCc2c1cc1n(c2=O)Cc2cc3c(N)cccc3nc2-1 (centres undefined)	-4.4%	10.2%	i	1.9	-61.8*
COc1cc(=O)n2c(c1C(=O)N(C)Cc1cscn1)CCN(C(=O)c1ccc(C)c(C)c1)CC2	1.1%	.	.	.	.
S=c1[nH]nc(-c2ccccn2)n1/N=C/c1cccs1	4.9%	-1.0%	-8.7%	-32.2*	0.7
CC(=O)c1ccccc1C(=O)NCC1Cc2cccc(-c3cccnc3)c2O1 (centres undefined)	0.7%	.	.	.	.
O=C(Cn1cnc2ccccc2c1=O)N1CCN(Cc2ccc3c(c2)OCO3)CC1	0.4%	3.2%	-3.9%	-54.3*	2.0
O=C(Cn1sc2ccccc2c1=O)Nc1ccc(Cl)cc1	-0.4%	7.08µM*	0.6%	-1.3	-10.6
CCOc1ccc(NC2=C(Cl)C(=O)N(C3CCCCC3)C2=O)cc1	7.2%	1.2%	-2.4%	-32.5*	4.1
CN(C)C(CNC(=O)c1cccc(S(=O)(=O)N2CCN(c3ccccc3)CC2)c1)c1ccccc1 (centres undefined)	1.0%	12.3%	-0.7%	-45.7*	3.3
Cc1ccc(C(=O)C(=O)O)cc1C	.	.	.	.	-1.8
